Records with an inconclusive call do not appear. Entries that show only a call come without a potency. Unmarked numbers belong to inactive results. Activity calls are given as the source filed them. Calls come from the whole dose curve; as a rule, active = well fitted activation curve with a large enough effect in the repeat runs; inconclusive = weak or mixed curves; inactive = flat fitted curve, though single readings scatter.
Test: A CellTox Green Cytotoxicity Assay to monitor cytotoxicity in HepG2 cells - 32 hour (AID 1224883); note: nearly all actives have a fitted effect of over 50% in size
Conditions: CellTox Green fluorescence; series mostly up to 76.8 µM; cytotoxicity increase: at the top concentration
Description: National Center for Advancing Translational Sciences [NCATS]
NIH Chemical Genomics Center [NCGC]
U.S. Environmental Protection Agency [EPA]
National Institutes of Environmental Health Sciences [NIEHS]
National Toxicology Program [NTP]
Cell-based models are critical for drug discovery. Determining the natural cytotoxic effects resulting from test compounds is an essential research activity. A CellTox Green Cytotoxicity Assay to monitor cytotoxicity in real time of continues cell culture during 40 hours of the compound treatment was used to screen Tox21 10K library compounds in HepG2 cells. CellTox Green Cytotoxicity Assay is a nonlytic, homogeneous, biofluorescent method to measure cytotoxicity in cell culture after experimental manipulation. The assay system uses a proprietary asymmetric cyanine dye that is excluded from viable cells but preferentially stains the dead cell's DNA. […] Viable cells produce no appreciable increases in fluorescence. Therefore, the fluorescence signal produced by the binding interaction with dead cell DNA is proportional to cytotoxicity.
The mixture of HepG2 cell suspension and reagents were dispensed at 600cells/6 ul/well in 1536-well tissue culture treated black solid bottom plates using a Multidrop dispenser. After the assay plates were incubated at a 37 C/5% CO2 incubator for 5 hours, 23 nL of compounds dissolved in DMSO, positive and negative controls was transferred to the assay plate by a pintool work station. The plates were incubated at 37 C for 40 hours. The fluorescence intensity were measured at 0h, 8h, 16h, 24h, 32h and 40h time points using ViewLux plate reader during compound treatment.

Structure (SMILES) | Potency | cytotoxicity increase
CC(C)=C[C@@H]1[C@@H](C(=O)OCc2coc(Cc3ccccc3)c2)C1(C)C | inactive | –
COC(=O)c1ccccc1N | inactive | –
O=C(O)c1ccccn1 | inactive | –
O=S(=O)(c1ccc(Cl)cc1)c1cc(Cl)c(Cl)cc1Cl | inactive | –
CC(NC(C)(C)C)C(=O)c1cccc(Cl)c1 (stereo not given) | inactive | –
[N-]=[N+]=[N-] | inactive | –
CC(C)OC(=O)Nc1ccccc1 | inactive | –
COC(=O)c1ccccc1C(=O)OC | inactive | –
CC(C)(Cl)Cl | inactive | –
Cc1cc(-c2cc(C)c(N)c(C)c2)cc(C)c1N | – | -2.95%
O=c1[nH]c2ccccc2c(=O)o1 | inactive | –
CON(C)C(=O)Nc1ccc(Cl)c(Cl)c1 | inactive | –
O=c1n(Cl)c(=O)n(Cl)c(=O)n1Cl | inactive | –
O=c1[nH]c(=O)[nH]c(=O)[nH]1 | inactive | –
CCc1cccc(C)c1N(C(=O)CCl)C(C)COC (stereo not given) | inactive | –
CC(Oc1ccc(Cl)cc1Cl)C(=O)O (stereo not given) | inactive | –
CC(Br)C(=O)O (stereo not given) | inactive | –
CCCCOC(=O)c1ccccc1C(=O)OCCCC | inactive | –
Cc1ccc(N)cc1Cl | inactive | –
C[C@]12CC[C@H]3[C@@H](CC[C@@]45O[C@@H]4C(O)=C(C#N)C[C@]35C)[C@@H]1CC[C@@H]2O | – | -7%

Structure (SMILES) | Potency | cytotoxicity increase
CC(C)N1C(=O)c2ccccc2NS1(=O)=O | inactive | –
CCC12COCN1COC2 | inactive | –
CC(C)OC(=O)Nc1cccc(Cl)c1 | inactive | –
Oc1ccccc1Cl | inactive | –
Nc1ccc(Br)cc1 | inactive | –
Cc1cccc([N+](=O)[O-])c1 | inactive | –
Cc1cc(Cl)ccc1O | inactive | –
CCCCN(CC)C(=O)SCCC | inactive | –
COC(=O)NC(=S)Nc1ccccc1NC(=S)NC(=O)OC | inactive | –
CN(C)N=O | inactive | –
CC1OC(C)OC(C)O1 (stereo not given) | inactive | –
CCCN(CCC)N=O | inactive | –
CCN(CC)c1ccccc1 | inactive | –
Nc1c(Cl)c(Cl)nc(C(=O)O)c1Cl | inactive | –
CCCN(CCC)c1c([N+](=O)[O-])cc(C(F)(F)F)cc1[N+](=O)[O-] | inactive | –
c1cc2c3c(cccc3c1)CC2 | – | 1.78%
CC1C=[C-]C=C1.[C-]#[O+].[C-]#[O+].[C-]#[O+].[Mn] | inactive | –
OC(O)C(Cl)(Cl)Cl | inactive | –
COC(=O)NS(=O)(=O)c1ccc(N)cc1 | inactive | –
O=[N+]([O-])c1ccc([As](=O)(O)O)cc1 | – | 0.0015% [at 35.3 µM]

Reference: PubChem BioAssay (Tox21)
